The whole screen tested about 68,000 compounds, of which about 2,700 (4%) showed an effect of 50% or more. The full list was thinned out, with strong results kept by preference.

The assay deals with Plasmodium berghei. The assay is described as follows: Screen against P. berghei liver stage (PbLuc), transformed with Luciferase, at 2uM. Type of assay: functional, HepG2. Particulars: tested at 2 uM.
Regarding `CC(C)OCCCNC(=O)CS(=O)(=O)Cc1ccc(C(C)(C)C)cc1`, the INHIBITION is reported as 33.22%.

Consider `O=C(c1cc(-c2ccc(O)cc2)n[nH]1)N1CCCC1c1cccnc1` (stereo not drawn), for which the INHIBITION is 35.01%.

Take `CCCNC(c1cccnc1)c1ccc(F)c(C)c1` (stereo not drawn): the INHIBITION was determined as 62.36%.

Consider `O=C(Nc1cc(C(F)(F)F)c[nH]c1=O)C1CCCNC1` (stereo not drawn), for which the INHIBITION came to -50.41%.

On to `CCc1nc(CN2CCCN(C(=O)COCC3CC3)CC2)cs1`, for which the INHIBITION was 3.9%.

Regarding `COc1ccnc(N2CCN(CC(=O)N3CCOCC3)CC2)n1`, the INHIBITION is -2.9%.

With `Cn1ccnc1CN1CCN(CC(O)c2ccc(F)cc2)CC1` (stereo not drawn), the INHIBITION is -10.66%.

With `Cn1cccc1C(=O)N[C@H]1CN(Cc2ccoc2)[C@@H]2CCCO[C@H]12`, the INHIBITION was found to be 56.76%.

For `O=S(=O)(NCCCn1cncn1)c1ccc2c(c1)CCC2`, the INHIBITION is on record as 54.99%.

As for `Cc1cccc(C(=O)Nc2cccc3c2CCCC3)n1`, the INHIBITION was -25.13%.

In the case of `CN(C)c1ccc(NC(=O)NCc2cccnc2N(C)C)cn1`, the INHIBITION is on record as 1.63%.

As to `Fc1cnc(N2CCC3(CC2)CN(Cc2cccs2)CCO3)nc1`, the INHIBITION turned out to be 43.29%.

`Cc1cccc(COC[C@@H]2CC[C@H]3[C@H](CCN3Cc3ccco3)O2)n1`: the INHIBITION is given as 2.39%.

Take `CN(C)c1nccc(-c2cnc(N(C)C)[nH]c2=O)n1`: the INHIBITION turned out to be 51.32%.

In the case of `CN(C)C(=O)N1C[C@H]2CC[C@@H](C1)N(C(=O)c1c(Cl)cccc1Cl)C2`, the INHIBITION was -42.12%.

In the case of `O=C(c1ccccc1O)N1CCN(C(=O)C2CCC2)CC1`, the INHIBITION is given as 51.31%.

Consider `COC(=O)NCC(=O)N1CCCn2nc(CN3CC[C@H](F)C3)cc2C1`, for which the INHIBITION stood at 52.85%.

On to `CN(CCCc1cnn(C)c1)Cc1cc2n(n1)CCNC2`, for which the INHIBITION is recorded as 19.66%.

For the molecule `CCC(CC)c1cc(CNC(=O)N2CCOCC2CC)on1` (stereo not drawn), the INHIBITION turned out to be -8.83%.

`CC(=O)N(C)Cc1ccccc1NCc1c(C)noc1C`: the INHIBITION is given as 47.68%.

`CN(C)CC(=O)N1CCCC2(CCC(=O)N(CCc3c[nH]cn3)C2)C1` (stereo not drawn): the INHIBITION is reported as 38.93%.

Consider `CCOc1cc2c(cc1CNC(Cc1cccs1)c1nccs1)OCO2` (stereo not drawn), for which the INHIBITION is on record as -52.9%.

Turning to `CCOC(=O)CNC(=O)N1CCOC(Cc2ccc(OC)cc2)C1` (stereo not drawn), the INHIBITION is listed as 55.66%.

As to `COCCN1CCO[C@H]2CCN(C(=O)c3cccs3)CC[C@@H]21`, the INHIBITION was found to be 34.19%.

On to `N#CCCN(C(=O)CN1CCCC1c1cccs1)c1ccccc1F` (stereo not drawn), for which the INHIBITION is -13.06%.

On to `CN(C)CCCNCCC(Cc1ccccc1)C1CCOC(C)(C)C1` (stereo not drawn), for which the INHIBITION was determined as -18.52%.

Turning to `Cn1ccnc1CN1CCc2ncnc(N3CCCC(C#N)C3)c2CC1` (stereo not drawn), the INHIBITION was found to be 23.64%.

In the case of `Cc1cnn(CCC(=O)N2CCN(C(=O)C3CC3)[C@@H]3CS(=O)(=O)C[C@@H]32)c1`, the INHIBITION came to 59.94%.

Turning to `CCN(CC)C(=O)CN1CCC2(C=Cc3cc(Cl)c(C)cc3O2)CC1`, the INHIBITION came to 1.4%.

For the molecule `CS(=O)(=O)NCCN1CCSCC1c1ccc(Cl)cc1` (stereo not drawn), the INHIBITION was 36.28%.

On to `Cc1cc(C[S+]([O-])CC(=O)NCC(C)C)no1` (stereo not drawn), for which the INHIBITION is on record as -10.66%.

As for `O=C(C1CCC2(CCN(c3nncs3)CC2)CO1)N1CCCC1` (stereo not drawn), the INHIBITION is listed as -38.48%.

In the case of `CC(C)C1CN(C(=O)c2ccsc2)CCS1` (stereo not drawn), the INHIBITION is reported as -9.94%.

With `O=S(=O)(c1cccs1)N1CCN(Cc2nc(-c3ccco3)cs2)CC1`, the INHIBITION is 29.89%.

As for `COc1cccc(-c2noc(C3CCN(Cc4ccncc4)C3)n2)c1` (stereo not drawn), the INHIBITION is reported as -22.79%.

Regarding `CN(C)C(=O)CO[C@H]1CN(Cc2ccccc2)[C@@H]2CCCO[C@H]12`, the INHIBITION stood at 45.56%.

Consider `CCc1[nH]ncc1C(=O)N1CCN(c2nc(C)cc(OC)n2)CC1`, for which the INHIBITION is reported as 51.83%.

As for `Cc1nc(CNCc2ccc(OC34CCCN(CC3)C4)cc2)n[nH]1` (stereo not drawn), the INHIBITION came to -2.62%.

On to `COc1ccc(C)cc1CN1CCOC(Cn2nc(C)nc2C)C1` (stereo not drawn), for which the INHIBITION amounted to 60.09%.

As for `COc1ncc(C(=O)N2CCC3(CC2)C(=O)Nc2ccccc23)cn1`, the INHIBITION stood at 50.32%.

Turning to `Cc1cc(NC(=O)C(C#N)Cc2cnn(C)c2C)no1` (stereo not drawn), the INHIBITION was -11.32%.

For `O=C(NC1CCC1)C1=NOC2(CCN(Cc3ccc(F)cc3)C2)C1` (stereo not drawn), the INHIBITION is given as 34.13%.

`Cc1ccc(N(Cc2ccco2)C(=O)Cc2cc(=O)n(C)[nH]2)cc1`: the INHIBITION was -12.06%.

On to `Cc1c(C(=O)N(C)C)cccc1N(C)S(C)(=O)=O`, for which the INHIBITION is reported as -0.02%.

`O=c1[nH]c(-c2ccc(F)c(F)c2)nc2c1CCNC2`: the INHIBITION is recorded as -18.12%.

As for `Cc1nc2c(C(=O)N[C@H]3C[C@H]4CN(C)CCN4C3)cccc2[nH]1`, the INHIBITION is -51.5%.

Consider `CCOc1nc2cnccc2n(CC(=O)NCCc2ccccc2)c1=O`, for which the INHIBITION is 28.85%.

Take `Cc1ccc(CN2CCOC3(CCN(C(=O)N4CCCC4)CC3)C2)cc1`: the INHIBITION is 33.35%.

Take `COc1cccc(-n2cc(CN(C)C(=O)c3cnc(O)cn3)cn2)c1`: the INHIBITION was -6.27%.

For `Cc1cnc2c(c1NCc1cccnc1)c(=O)n(C)c(=O)n2C`, the INHIBITION was 63.23%.

Turning to `O=C(Cc1cccs1)N1CCOCC1c1ccccc1` (stereo not drawn), the INHIBITION was determined as -26.81%.

`O=C(COCc1ccccc1)N1CCCC1c1noc(C2CC2)n1` (stereo not drawn): the INHIBITION is recorded as 37.68%.

For the molecule `CC(C)Oc1cc(N2CCC(C(N)=O)CC2)nc(N)n1`, the INHIBITION stood at 54.41%.

(Values after ChEMBL document CHEMBL4513216, “Probing the Open Global Health Chemical Diversity Library for Multistage-Active Starting Points for Next-Generation Antimalarials” (ACS Infect Dis, 2020).)
